Screens deposited in PubChem by National Center for Advancing Translational Sciences (NCATS).
Compounds with a hit are over-represented: about 21% of the library has one in this group of screens.
Pf growth 48h – inhibits P. falciparum growth in the first generation, 48 h; P. falciparum luciferase growth in erythrocytes, 48 h; 310,000 compounds, 5.9% hits; Potency, µM (doses to about 28.7 µM), for the others: at the highest dose activity change, negative = inhibition, usual class: inhibitors; note: potency is the fitted concentration of half-maximal effect; % is set by controls: 0 for no effect and ±100 for the full control effect
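Luciferase-expressing parasites in RBCs, 2% Hct / 0.1% parasitemia final; RPMI 1640 + 0.5% Albumax; 37 C, 5% CO2, one generation; luminescence read-out, lower signal = inhibition.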
FBPA Giardia inh – blocks Giardia fructose-bisphosphate aldolase activity; Potency, µM (top dose mostly 59.6 µM), for inactives: at the top dose activity, negative = inhibition, actives largely listed as inhibitors; 290,000 compounds, 0.71% hits; purified Giardia FBPA; note: potency is the fitted concentration of half-maximal effect; % is set by controls: 0 for no effect and ±100 for the full control effect; nearly all actives have a fitted effect of over 55% in size
Target sequence (A8B2U2 whole entry, looked up): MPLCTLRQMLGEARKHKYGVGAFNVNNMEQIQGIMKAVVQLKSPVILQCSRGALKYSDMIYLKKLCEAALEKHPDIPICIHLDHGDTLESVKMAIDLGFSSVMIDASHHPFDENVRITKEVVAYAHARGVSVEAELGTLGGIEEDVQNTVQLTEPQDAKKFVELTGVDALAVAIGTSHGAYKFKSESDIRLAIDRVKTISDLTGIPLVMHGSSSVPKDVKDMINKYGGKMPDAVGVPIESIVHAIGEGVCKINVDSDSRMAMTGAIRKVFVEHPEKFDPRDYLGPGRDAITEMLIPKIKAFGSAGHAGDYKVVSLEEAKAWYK
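40 nM FBPA preincubated 10 min at RT with compound (up to 57.5 uM final), then substrate plus GAPDH/TPI/NAD/arsenate coupling and diaphorase/resazurin added. Fluorescence read after 20 min at RT, 525/598 nm.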
Pf growth 96h – inhibits malaria parasite growth, 96 h; 320,000 compounds, 6.9% hits; AID 504834; P. falciparum luciferase reporter growth, 96 h; Potency, µM (series often up to 28.7 µM), inactives show at the top dose activity change, negative = inhibition, most hits filed as inhibitors; note: potency is the fitted concentration of half-maximal effect; % is set by controls: 0 for no effect and ±100 for the full control effect
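P. falciparum expressing integrated firefly luciferase grown in erythrocytes (2% hematocrit, 0.05% parasitemia final) with compounds for 96 hours at 37 C, 5% CO2. Growth inhibition read as loss of luminescence after adding luciferase detection reagent.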
Shiga toxin inh – inhibitors of Shiga toxin in Vero cells | Vero cells, Shiga toxin protein synthesis inhibition reporter | inhibition, % at 38.7 µM | 290,000 compounds, 9.2% hits; in the data active = inhibition mostly above about 28%, no sharp cut-off; inactive = mostly below about 43%; note: 0% is about no effect
NS1 inh – influenza NS1 inhibition; Potency, µM (top dose mostly 46.1 µM), inactives show at the highest dose activity, positive = more growth; 270,000 compounds, 0.4% hits; AID 2326; calls by dose curve; note: potency is the fitted concentration of half-maximal effect; actives are rising curves; nearly all actives have a fitted effect of over 50% in size
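Recovery from NS1-induced slow growth read by OD600 in budding yeast switched to galactose assay medium (pH 6.0, -URA) at 1:100 dilution. Compound 23 nl per well; the matching strain lacking NS1 serves as control.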
Cycloheximide cs – counter-screen hit for Shiga toxin inhibitors, cycloheximide. cell reporter, cycloheximide protein synthesis inhibition counterscreen. max response, %. 300,000 compounds, 12% hits; in the data active = max response mostly above about 13%, no sharp cut-off; inactive = mostly below about 14%; note: read at 38.3 µM for the half of the compounds with a filed dose; 0% is about no effect
* hit, by the source's call; u = inconclusive; x = no result shown; + = active, no number; [ ] = dose if it differs, or a comment. Unless noted, calls come from the whole dose curve; as a rule, active = well fitted curve in the direction sought with a large enough effect; inconclusive = small, poorly fitted or top-dose-only effect, or another doubt; inactive = no such curve, though single readings can be large; an effect the other way counts as inactive or inconclusive.

SMILES | Pf growth 48h | FBPA Giardia inh | Pf growth 96h | Shiga toxin inh | NS1 inh | Cycloheximide cs
COc1ccc(NC(=O)CN2C(=O)NC3(CCCC3)C2=O)cc1Cl | -8% | -2% | -1% | 23 | 5% | -2
COc1ccc2[nH]c(C)c(C(=O)CN(C)CC3OCCO3)c2c1 | 2% | -9% | 11% | -8 | 11% | 1
COc1ccc(C(=O)Nc2ccc(C(=O)N3CCCCC3)cc2)cc1OC | 30% | 10% | 17% | 33 | -8% | 11
COc1ccccc1Nc1nnc(SCC(=O)Nc2nc(-c3ccc(F)cc3)cs2)s1 | 1% | 1% | 13µM* | -9 | u | 5
COc1ccc(C(=O)Nc2ccncc2)cc1OC | 1% | 4% | x | -21 | 2% | 18
CC(=O)c1cc(NC(=O)c2ccc(C)cc2)c(=O)oc1/C=C/N(C)C | 70% | -2% | 64% | 52* | 2% | 48*
CCOC(=O)CN(C(=O)COc1nc(-c2ccccc2)cc(C)c1C#N)c1ccccc1C | 13µM* | 3% | u | -6 | -6% | -1
C=CCc1ccccc1OCC(O)CN1CCN(c2ccc(OC)cc2)CC1 (centres undefined) | 1% | -25% | 6.6µM* | -18 | -10% | 4
Cc1ccc(NC(=O)c2cc3ccccc3o2)cc1S(=O)(=O)N(C)C | 188% | 3% | x | 78 | 10% | 54*
CN(CC(=O)N(C)CC(=O)Nc1c(Cl)cccc1Cl)Cc1ccc(Br)s1 | 22% | x | -24% | x | x | x
Cc1nc(C)c(C(=O)N/N=C/c2c[nH]c3ccccc23)s1 | -1% | -6% | x | -5 | 0% | 15
CCOc1ccc(OCC)c(NC(=O)CCNS(=O)(=O)c2cc(Br)cnc2N)c1 | -1% | -5% | u | 23 | 4% | -2
COc1ccccc1-n1ccnc1SCC(=O)NCc1ccco1 | u | -1% | 10µM* | -7 | x | 0
c1ccc(N2CCCC3(CCNCC3)C2)nc1 | x | -8% | x | x | x | x
O=C(CCC1CCCCC1)NCCN1C2=NC[C@H](Cc3ccc(O)cc3)N2C[C@H]1Cc1ccc(O)cc1 | u | -9% | u | -10 | 0% | 3
C=C[C@@H]1c2ccccc2N(S(=O)(=O)c2ccc(C)cc2)[C@H](c2ccc(OC(C)=O)cc2)C1(C#N)C#N | 3.7µM* | x | u | x | x | x
O=C(NC1CC1)c1sc2cc([N+](=O)[O-])ccc2c1Cl | 46% | 0% | 140% | 18 | 12% | 27*
COc1ccc(-c2nc3cccc(C)n3c2NCc2ccco2)cc1OC | 10% | u | 10% | -4 | -30% | 16*
Cc1nc(N2CCCCC2)c2c(C)c(C(=O)Nc3cccc(C(F)(F)F)c3)sc2n1 | 2.6µM* | -8% | -30% | 17 | x | 7
CC(OC(=O)Cc1c(F)cccc1Cl)C(=O)NC1CCCCC1C (centres undefined) | -26% | x | u | x | x | x
CC(OC(=O)c1ccc([N+](=O)[O-])s1)C(=O)Nc1ncc(Cl)cc1Cl (centres undefined) | -3% | -3% | 0% | -8 | -12% | -3
Cn1cc(NC(=O)Nc2ccc(C(F)(F)F)cc2)c(C(F)(F)F)n1 | u | -3% | u | 17 | -37% | -2
Cc1cccc(NC(=O)CCC2CCN(C(=O)C3CC=CCC3)CC2)c1 (centres undefined) | -10% | x | -11% | -10 | -6% | 1
Nc1ccc(C(=O)OCc2nc3c(ccc4ccccc43)[nH]2)cc1 | 324% | -18% | -2% | 80* | -5% | 25*
CCOc1cc(C2Nc3ccccc3NC3=C2C(=O)CC(C)(C)C3)ccc1O (centres undefined) | -22% | 7% | 408% | 7 | -5% | 14*
SMILES | Pf growth 48h | FBPA Giardia inh | Pf growth 96h | Shiga toxin inh | NS1 inh | Cycloheximide cs
CCc1ccc(C(=O)N/N=C/c2ccncc2)s1 | u | 1% | -11% | 32 | -14% | 23*
COc1ccc(Cl)cc1NC(=O)Cc1c(F)cccc1Cl | u | -12% | 5.9µM* | -8 | 5% | -3
COc1ccc(Cl)cc1-c1nc(SCC(N)=O)n[nH]1 | 30% | 2% | 42% | -10 | 3% | -4
O=C(NCCOc1ccccc1)C1CCC(=O)N(C2CCCCCC2)C1 (centres undefined) | u | 9% | u | 21 | -12% | 14
CCCc1ccc2oc(C(=O)NCc3nnc(C)o3)c(C)c2c1 | -3% | x | -1% | 97* | -17% | 45*
CC(C)NC(=O)Cn1cc(C(=O)C2CC2)c2ccccc21 | 8% | 2% | u | -13 | 1% | -3
COCC(C)n1c(SCc2ccc(C(=O)OC)cc2)nc2ccccc2c1=O (centres undefined) | u | -4% | u | -6 | -56% | 1
COc1ccccc1C(=O)NCCC(=O)Nc1ccc(S(=O)(=O)N2CC(C)CC(C)C2)cc1 (centres undefined) | u | x | 15µM* | x | x | x
NNC(=O)Cn1c(SCc2ccccc2)nc2ccccc21 | x | -3% | u | -13 | 16% | -3
COc1ccccc1NC(=O)CN1CCN(CC(=O)Nc2cc(C)ccc2OC)CC1 | u | 4% | 31% | -5 | 0% | -2
Cc1ccc2[nH]c(=O)c(CN(Cc3cccs3)Cc3nnnn3Cc3ccccc3)cc2c1 | 12µM* | -4% | -13% | -5 | u | -1
COc1cccc2oc3ccc(C#CC4(N)CCCCC4)cc3c(=O)c12 | -23% | -3% | -80% | 24* | 4% | 21*
CC(C(=O)N1CCCC1)c1ccc([N+](=O)[O-])cc1 (centres undefined) | 6% | 5% | 15µM* | -3 | 9% | 5
O=C(COc1ccc(Nc2ccccc2)cc1)Nc1ccncc1 | -6% | x | 0% | x | x | x
O=C(OCc1ccc(Br)cc1)c1cccnc1 | 4% | 4% | 17% | 3 | -51% | -3
COc1cc(C(=O)NNC(=O)C2CC2)cc(OC)c1OC | 40% | -13% | 51% | -4 | 6% | -3
CCOC(=O)C1(Cc2ccccc2Cl)CCN(C(=O)CN2CCOC2=O)CC1 | 0% | 1% | 39% | 75* | -4% | 43*
CSCCCNC(=S)N1CCc2ccccc2C1 | u | -7% | 71% | 74 | x | 29*
O=C(Nc1nnc(-c2ccc(Cl)cc2)o1)Nc1ccccc1F | 30% | 2% | 58% | 34* | -39% | 22
O=C(Nc1ccccc1)C(=O)Nc1ccccn1 | 444% | 5% | 117% | 169* | -26% | 63*
O=C(c1cnn2c(C(F)F)cc(-c3ccccc3)nc12)N1CCCCC1c1cccnc1 (centres undefined) | 1.7µM* | 3% | u | 14 | -4% | -2
O=C1CCCCN1CC(=O)N1CCCC(Nc2ccc(F)cc2)C1 (centres undefined) | -11% | x | 4% | 18 | -1% | 1
CCN(CC)S(=O)(=O)c1cccc(C(=O)N/N=C(\C)c2cccs2)c1 | 157% | 1% | 68% | 74* | x | 31*
CCOc1c(Br)cc(/C=N\NC(=O)c2ccccc2)cc1OC | 5.2µM* | -2% | 8.3µM* | + | -32% | 32*
CCCCNC(=O)C(c1ccc(OCC(=O)OC)c(C(=O)OC)c1)N(Cc1ccccn1)C(=O)CCCCCN1C(=O)NC(c2ccc(-c3ccccc3)cc2)C(C(=O)OCc2ccccc2)=C1C (centres undefined) | x | -2% | x | x | x | x
CCC/C(=N\NC(=O)c1ccco1)c1ccc(Cl)s1 | -28% | x | 13µM* | 19 | -12% | 22*
CCN(C(=O)COC(=O)CSc1ccccc1)c1c(N)n(Cc2ccccc2)c(=O)[nH]c1=O | 31% | x | 61% | x | x | x
